The structures appear in SMILES notation. Counter-ions that a name gives are not always drawn. ± gives the standard deviation of the averaged measurements.

For experiment [1], the system named is MDA-MB-231. Nature of the experiment: cell viability relative to vehicle unstimulated control (fraction); higher = more viable cells. As to conditions: pre-treatment time: 18 h then 24 h IFNg/TNF.
For experiment [2], the system named is MDA-MB-231. Nature of the experiment: kynurenine production, fold change vs DMSO IFNg/TNF control; higher = more kynurenine produced (less inhibition). As to conditions: pre-treatment time: 18 h then 24 h IFNg/TNF. A digest of the protocol: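 After trichloroacetic acid and p-dimethylaminobenzaldehyde treatment, supernatants were read at 492 nm, with 0–100 μM standards. These came from MDA-MB-231 cells (7 × 10^4/well, 96-well plates) pre-treated 18 h with natural products in 0.1% DMSO and then exposed 24 h to IFNγ (1 U/ml) and TNF (6.25 ng/ml) at 37°C. Values for kynurenine production are fold changes over same-plate cytokine-stimulated vehicle wells, averaged over duplicate plates in the first screening round.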
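Wherever cell viability relative to vehicle unstimulated control is given: viability of the cells left after supernatant collection, read with Deep Blue dye added for 4 h, as absorbance at 570 nm minus 600 nm.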

As to `C=C1C(=O)O[C@H]2C[C@@H](C)[C@@H]3CCC(=O)[C@@]3(C)[C@@H](OC(C)=O)[C@H]12` [Ergolide] (compound dose: 10 uM), the cell viability in experiment [1] came to 0.992 ± 0.072. In addition, in experiment [2], the kynurenine production was 0.246 ± 0.13.

Turning to `CC1=CC23C(=O)C(C=C4COC(C)(C)OC4C2(O)C1O)C1C(CC3C)C1(C)C` (stereo unspecified) [Ingenol-5,20-acetonide] (compound dose: 10 uM), the cell viability in experiment [1] was 0.948 ± 0.042. In experiment [2], the kynurenine production turned out to be 1.07 ± 0.082.

As to `C=C(C)[C@@H]1CC[C@]2(C=O)CC[C@]3(C)[C@H](CC[C@@H]4[C@@]5(C)CC[C@H](O)C(C)(C)[C@@H]5CC[C@]43C)[C@@H]12` [Betulinaldehyde] (compound dose: 10 uM), the cell viability in experiment [1] came to 1.005 ± 0.0091. Besides, in experiment [2], the kynurenine production turned out to be 0.697 ± 0.12.

Take `CC(=O)O[C@@H]1CC[C@@]2(C)[C@@H](CC[C@]3(C)[C@@H]2C(=O)C=C2[C@@H]4[C@@H](C)[C@H](C)CC[C@]4(C)CC[C@]23C)[C@@]1(C)C(=O)O` (compound dose: 10 uM): in experiment [1], the cell viability is 1.03 ± 0.031. The kynurenine production in experiment [2] is 1.06 ± 0.062.

With `O[C@@H]1[C@@H](O)[C@@H](OC/C=C/c2ccccc2)O[C@H](CO[C@@H]2OC[C@H](O)[C@H](O)[C@H]2O)[C@H]1O` [Rosavin] (compound dose: 10 uM), the cell viability in experiment [1] came out at 1.003 ± 0.0045. For the same compound, in experiment [2], the kynurenine production amounted to 0.882 ± 0.2.

As to `C/C=C(/C)C(=O)O[C@H]1C(C)=C[C@]23C(=O)[C@@H](C=C4COC(C)(C)O[C@H]4[C@]12O)[C@H]1[C@@H](C[C@H]3C)C1(C)C` [Ingenol-5,20-acetonide-3-O-angelate] (compound dose: 10 uM), the cell viability in experiment [1] was 0.971 ± 0.025. Also, the kynurenine production in experiment [2] amounted to 0.918 ± 0.23.

For `C[C@@]12C[C@H](c3ccoc3)O[C@@]13C[C@H](OC3=O)[C@H]1[C@H]2C[C@@H]2C[C@H]1C(=O)O2` [Diosbulbin B] (compound dose: 10 uM), the cell viability in experiment [1] amounted to 0.78 ± 0.24. Besides, the kynurenine production in experiment [2] worked out at 0.779 ± 0.13.

Take `C[C@@H]1O[C@@H](OC[C@H]2O[C@@H](Oc3c(-c4ccc(O)c(O)c4)oc4cc(O)cc(O)c4c3=O)[C@H](O)[C@@H](O)[C@@H]2O)[C@H](O)[C@H](O)[C@H]1O` [Rutin] (compound dose: 10 uM): the cell viability in experiment [1] was determined as 0.867. Moreover, in experiment [2], the kynurenine production is 0.755 ± 0.058.

`COc1cc2ccc(=O)oc2cc1O[C@@H]1O[C@H](CO)[C@@H](O)[C@H](O)[C@H]1O` [Scopolin] (compound dose: 10 uM): in experiment [1], the cell viability came out at 1.015 ± 0.0034. The kynurenine production in experiment [2] worked out at 1.22 ± 0.16.

Consider `O=c1c(-c2ccc(O)cc2)coc2c([C@@H]3O[C@H](CO)[C@@H](O)[C@H](O)[C@H]3O)c(O)ccc12` [Puerarin] (compound dose: 10 uM), for which the cell viability in experiment [1] was 0.944 ± 0.027. Besides, the kynurenine production in experiment [2] turned out to be 0.927 ± 0.033.

In the case of `CC(C)=C[C@H]1C[C@](C)(O)[C@H]2[C@H]3CC[C@@H]4[C@@]5(C)CC[C@H](O[C@@H]6O[C@H](CO)[C@@H](O)[C@H](O[C@@H]7O[C@H](CO)[C@@H](O)[C@H](O)[C@H]7O)[C@H]6O[C@@H]6O[C@@H](CO)[C@H](O)[C@H]6O)C(C)(C)[C@@H]5CC[C@@]4(C)[C@@]34CO[C@@]2(C4)O1` [Bacoside A3] (compound dose: 10 uM), in experiment [1], the cell viability is 0.944 ± 0.034. In experiment [2], the kynurenine production was 0.672 ± 0.11.

`C[C@@H]1CC[C@H]2[C@@H](C)C(=O)O[C@@H]3O[C@@]4(C)CC[C@@H]1[C@]32O4` [Deoxyartemisinin] (compound dose: 10 uM): the cell viability in experiment [1] was 1.28 ± 0.3. For the same compound, the kynurenine production in experiment [2] stood at 0.8521 ± 0.0034.

With `C=C1CC[C@@H]2[C@](C)(CO)[C@H](O)CC[C@@]2(C)[C@H]1C/C=C1\C=COC1=O` [Dehydroandrographolide] (compound dose: 10 uM), the cell viability in experiment [1] was determined as 0.984 ± 0.032. Also, in experiment [2], the kynurenine production was found to be 0.754 ± 0.058.

As for `COC(=O)C1=CC[C@@]23CC[C@@H]([C@@](C)(/C=C/C=C(\C)C(=O)O)OC2=O)[C@@]3(O)CC1` [Pseudolaric Acid C] (compound dose: 10 uM), the cell viability in experiment [1] was 0.927 ± 0.094. For the same compound, in experiment [2], the kynurenine production turned out to be 1.23 ± 0.051.

Consider `C[C@H](CCC(=O)NCC(=O)O)[C@H]1CC[C@H]2[C@@H]3[C@H](O)C[C@@H]4C[C@H](O)CC[C@]4(C)[C@H]3CC[C@]12C` [Glycochenodeoxycholic acid (sodium salt)] (compound dose: 10 uM), for which the cell viability in experiment [1] was 0.956 ± 0.082. The kynurenine production in experiment [2] was 0.955 ± 0.14.

With `C/C1=C/CC[C@H](C)C(=O)C[C@@H](C(C)C)C(=O)C1` [Curdione] (compound dose: 10 uM), the cell viability in experiment [1] amounted to 0.926 ± 0.015. The kynurenine production in experiment [2] is 1.02 ± 0.059.

On to `CC(C)=CCC[C@](C)(O[C@@H]1O[C@H](CO[C@@H]2O[C@@H](CO)[C@H](O)[C@H]2O)[C@@H](O)[C@H](O)[C@H]1O)[C@H]1CC[C@]2(C)[C@@H]1[C@H](O)C[C@@H]1[C@@]3(C)CC[C@H](O[C@@H]4O[C@H](CO)[C@@H](O)[C@H](O)[C@H]4O[C@@H]4O[C@H](CO)[C@@H](O)[C@H](O)[C@H]4O)C(C)(C)[C@@H]3CC[C@]12C` [Ginsenoside Rc] (compound dose: 10 uM), for which the cell viability in experiment [1] was determined as 0.9496 ± 0.0049. Besides, the kynurenine production in experiment [2] turned out to be 0.744 ± 0.044.

For `C=C1C(=O)O[C@H]2[C@H]1CCC(C)=C1CC[C@@](C)(O)[C@@H]12` [Micheliolide] (compound dose: 10 uM), the cell viability in experiment [1] is 0.904 ± 0.063. The kynurenine production in experiment [2] was 0.591 ± 0.11.

(Values after the supplement of paper PMC13094657.)
